In PubChem BioAssay AID1159580 (chemical genetic matrix, 2015):
Values joined by “and” are separate entries in the source; they are usually repeats but may differ in a detail not shown here. Identical values can stand only once. In all, about 5,500 compounds went through this assay and about 2,000 (36%) were called active. Inconclusive results (about 18%) are left out. Cut-off read from the data, not from the text of the source: active = normalized growth mostly below about 0.91 (no sharp cut-off); inconclusive = no clear call, values can overlap the other calls; inactive = mostly above about 0.92. This is one part of the list.

Test: chemical genetic growth profiling, strain panel (AID 1159580);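 note: tested at 20 µM; growth read once vehicle control cultures reached saturation at 30 °C; 1 = growth at the plate median or of vehicle wells; lower values mean less growth of the strain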
Conditions: S. cerevisiae deletion strains, growth OD

Measured: normalized growth

CCCCN(CC)c1c([N+](=O)[O-])cc(C(F)(F)F)cc1[N+](=O)[O-]
inactive: locus YAL013W, strain DEP1, stronger effect = lower value 1.01 | locus YAL021C, strain ccr4, stronger effect = lower value 0.998 | locus YAL026C, strain drs2, stronger effect = lower value 1.02 | locus YAL030W, strain snc1, stronger effect = lower value 1.02 | locus YBL061C, strain skt5, stronger effect = lower value 1 | locus YBR009C, strain hhf1, stronger effect = lower value 1 | locus YBR021W, strain FUR4, stronger effect = lower value 1.03 | locus YBR023C, strain chs3, stronger effect = lower value 1.01 | locus YBR171W, strain sec66, stronger effect = lower value 1.03 | locus YBR229C, strain ROT2, stronger effect = lower value 0.999 | locus YBR231C, strain swc5, stronger effect = lower value 1 | locus YBR279W, strain paf1, stronger effect = lower value 1.01 | locus YCL011C, strain gbp2, stronger effect = lower value 1 | locus YCL016C, strain dcc1, stronger effect = lower value 1.01 | locus YCL029C, strain bik1, stronger effect = lower value 1.02 | locus YCL061C, strain MRC1, stronger effect = lower value 1.01 | locus YCL069W, strain vba3, stronger effect = lower value 1.02 | locus YCR088W, strain abp1, stronger effect = lower value 1.01 | locus YDL005C, strain med2, stronger effect = lower value 1.02 | locus YDL035C, strain GPR1, stronger effect = lower value 1.02 | locus YDL040C, strain nat1, stronger effect = lower value 1.01 | locus YDL074C, strain BRE1, stronger effect = lower value 1.03 | locus YDL101C, strain DUN1, stronger effect = lower value 1.01 | locus YDL134C, strain PPH21, stronger effect = lower value 1.01 | locus YDL185W, strain tfp1, stronger effect = lower value 1.03 | locus YDL192W, strain arf1, stronger effect = lower value 1.02 | locus YDR001C, strain nth1, stronger effect = lower value 1.01 | locus YDR069C, strain doa4, stronger effect = lower value 1 | locus YDR101C, strain arx1, stronger effect = lower value 1.01 | locus YDR137W, strain rgp1, stronger effect = lower value 0.98 | locus YDR150W, strain NUM1, stronger effect = lower value 1.01 | locus YDR159W, strain sac3, stronger effect = lower value 1 | locus YDR162C, strain NBP2, stronger effect = lower value 1.02 | locus YDR195W, strain ref2 1.01 | locus YDR297W, strain sur2, stronger effect = lower value 1 | locus YDR318W, strain mcm21, stronger effect = lower value 1.01 | locus YDR334W, strain swr1, stronger effect = lower value 1.02 | locus YDR335W, strain msn5, stronger effect = lower value 1.02 | locus YDR388W, stronger effect = lower value 1.01 | locus YDR392W, strain spt3, stronger effect = lower value 1.01 | locus YDR502C, strain sam2, stronger effect = lower value 1.01 | locus YEL003W, strain gim4, stronger effect = lower value 1.02 | locus YEL037C, strain rad23, stronger effect = lower value 1.01 | locus YEL061C, strain CIN8 (second series), stronger effect = lower value 1.03 | locus YEL061C, strain CIN8, stronger effect = lower value 1.01 | locus YER015W, strain faa2, stronger effect = lower value 1.02 | locus YER016W, strain bim1, stronger effect = lower value 1.01 | locus YER110C, stronger effect = lower value 1.02 | locus YER111C, strain swi4, stronger effect = lower value 1.01 | locus YER155C, strain BEM2 (second series), stronger effect = lower value 1.03 | locus YER155C, strain BEM2, stronger effect = lower value 1.01 | locus YER167W, strain BCK2, stronger effect = lower value 1.01 | locus YFR010W, strain ubp6, stronger effect = lower value 1.02 | locus YGL078C, strain dbp3, stronger effect = lower value 1.01 | locus YGL086W, strain mad1, stronger effect = lower value 1.01 | locus YGL167C, strain pmr1, stronger effect = lower value 1.01 | locus YGL173C, strain kem1, stronger effect = lower value 1.01 | locus YGL227W, strain vid30, stronger effect = lower value 1.01 | locus YGL240W, strain doc1, stronger effect = lower value 1.02 | locus YGL248W, strain PDE1, stronger effect = lower value 1 | locus YGL253W, strain hxk2, stronger effect = lower value 1.02 | locus YGR078C, strain PAC10, stronger effect = lower value 1.01 | locus YGR135W, strain pre9, stronger effect = lower value 1.01 | locus YGR229C, strain SMI1, stronger effect = lower value 1.02 | locus YGR252W, strain gcn5, stronger effect = lower value 1.05 | locus YHR013C, strain ard1, stronger effect = lower value 1.06 | locus YHR027C, strain rpn1, stronger effect = lower value 1.03 | locus YHR030C, strain SLT2, stronger effect = lower value 1.01 and 1.08 | locus YHR079C, strain IRE1 (second series), stronger effect = lower value 1.01 | locus YHR079C, strain IRE1, stronger effect = lower value 1.03 | locus YHR094C, strain hxt1, stronger effect = lower value 1.01 | locus YHR129C, strain ARP1, stronger effect = lower value 1.01 | locus YHR142W, strain chs7, stronger effect = lower value 1.02 | locus YHR200W, strain rpn10, stronger effect = lower value 1.01 | locus YIL066C, strain RNR3, stronger effect = lower value 1.01 | locus YIL073C, strain SPO22, stronger effect = lower value 1.02 | locus YIL125W, strain kgd1, stronger effect = lower value 1.01 | locus YIR030C, strain dcg1, stronger effect = lower value 1.01 | locus YJL092W, strain hpr5, stronger effect = lower value 1.01 | locus YJL095W, strain BCK1 (second series), stronger effect = lower value 1.01 | locus YJL095W, strain BCK1, stronger effect = lower value 0.996 and 1.05 | locus YJL115W, strain asf1, stronger effect = lower value 1.01 | locus YJL129C, strain trk1, stronger effect = lower value 1.01 | locus YJL134W, strain LCB3, stronger effect = lower value 1.01 | locus YJL154C, strain vps35, stronger effect = lower value 1.02 | locus YJL164C, strain tpk1, stronger effect = lower value 1.01 | locus YJL166W, strain qcr8, stronger effect = lower value 1 | locus YJL168C, strain set2, stronger effect = lower value 1.01 | locus YJL187C, strain SWE1 (second series), stronger effect = lower value 1.01 | locus YJL187C, strain SWE1, stronger effect = lower value 1.01 | locus YJR043C, strain POL32, stronger effect = lower value 1.02 | locus YJR066W, strain TOR1, stronger effect = lower value 0.992
